Measurements as given in PubChem BioAssay (NCI).
The panel holds about 83,000 compounds, 20% with a hit somewhere; the sample as a whole holds those more often.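 In brief: 96-well plates, 48 h treatment, single concentration, percent growth endpoint.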 Values without a mark were called inactive. Active and inactive are the calls of the source. How the source made its calls: active means growth percent below 10; inactive means the rest.

These compounds were tested on SF-295 CNS (assay: NCI-60 one-dose screen, 48 h (100 = growth as untreated, 0 = no growth, -100 = all killed)). Details: 10 µM unless noted.
Work on COC(=O)CCSC1=C(C)C(=O)c2ccccc2C1=O yielded a growth of 102%.
Work on CCc1cc(OC(=O)N2CCC(N3CCCCC3)CC2)ccc1Nc1cc(-c2ccc(-n3cccn3)cc2)[nH]n1 yielded a growth of 62.4%.
In the case of O=C(Nc1cc(C(F)(F)F)cc(C(F)(F)F)c1)Nc1ccc2oc(=O)ccc2c1, the growth is reported as 0.342% (active).
Cc1ccc2c(n1)C(=O)C(Cl)=C(Nc1ccc(C(=O)OC(C)(C)C)cc1)C2=O showed a growth of 104% [9.25 µM].
Compound Cc1cc(=O)[nH]c(O)c1C#N has a growth of 102%.
Compound CCN(CC)S(=O)(=O)c1ccc(-c2nc(C(Cl)Cl)nc3cc(C)nn23)cc1 has a growth of 48%.
In the case of CNC(=O)Nc1ccc(Nc2cc(-c3ccc(-n4cccn4)cc3)[nH]n2)c(C)c1, the growth is reported as 109%.

What follows are compounds tested on SF-539 CNS in the same assay as above. Details: 10 µM unless noted.
Compound CNc1sc(S(=O)(=O)NC)nc1S(=O)(=O)c1ccc(C)cc1 has a growth of 98.6%.
COc1cccc(N2CCN(C3=C(Cl)C(=O)c4ncccc4C3=O)CC2)c1 was tested, and the growth was 93.8%.
Compound O=C1[C@@H]2Cc3c([nH]c4ccccc34)[C@@H](c3ccc(Cl)cc3)N2C(=O)CN1C1CCN(Cc2ccccc2)CC1 has a growth of 72.7%.
CC(=O)OCCCCN1C=C/C(=C\C(=O)n2ccc3ccccc32)c2ccccc21 was tested, and the growth was 100%.
In the case of CN1CCN(c2ccc(Nc3nc(NCCNS(=O)(=O)c4ccc5ccccc5c4)c4sccc4n3)cc2)CC1, the growth is reported as 65%.
CC1=C(C)C(=O)C(Nc2ccc3c(c2)OCCO3)=C(Br)C1=O showed a growth of 105%.
Work on C=C(C)[C@@H]1CC[C@]2(C(=O)NC3CCCCC3)CC[C@]3(C)[C@H](CC[C@@H]4[C@@]5(C)CC[C@H](N)C(C)(C)[C@@H]5CC[C@]43C)[C@@H]12 yielded a growth of 98.5%.
CCOC(=O)c1c(NC(=O)c2ccc(C(F)(F)F)cc2)sc2c3c(ccc12)OCN(C)C3 was tested, and the growth was -73.1% (active).
With C#CCN(C)CCCOc1ccc(NCc2ccc(/C=C/C(=O)NO)cc2)cc1Cl the growth was -7.77% (active).
Work on COc1cc(/C=N\NC(=O)c2ccc3nc(-c4ccc(Br)cc4)[nH]c3c2)cc(OC)c1OC yielded a growth of 32.6%.
C=C1CCc2nc(SCC(=O)O)ccc2N1 showed a growth of 101%.
In the case of CN1CCC[C@]2(C)[C@H]3CC[C@@H]4[C@@H]5[C@H]6OC[C@@]5(CCC6(C)C)CC[C@@]4(C)[C@]3(C)CC[C@H]2C1(C)C, the growth is reported as 78.4%.
C=C(C=O)[C@@H]1CC[C@]2(C(=O)O)CC[C@]3(C)C(CC[C@@H]4[C@@](C)(CCC#N)[C@H](C(=C)C=O)CC[C@]43C)[C@@H]12 (some centres not stated) gave a growth of 13.4%.
For NCCNC(=O)c1cccc(COc2ccccc2NC(=O)c2cc(Cl)c(Cl)[nH]2)c1, the growth was 97.6%.
COc1ccc(C2c3[nH]c4ccc(Cl)cc4c3CCN2c2oc(CO)nc2C#N)cc1 (configuration not stated) showed a growth of 40.3%.
Work on CN(C)c1ccc(-c2cc(-c3c[nH]c4ccccc34)nc(N)c2C#N)cc1 yielded a growth of 37.5%.
For COc1ccccc1/C=C1\Oc2ccc(O)c(O)c2C1=O, the growth was 91.8%.
CCCCCc1ccc(S(=O)(=O)Nc2cc(-c3csc(N)n3)ccc2OC)cc1 was tested, and the growth was 89.7%.
Compound O=C(O)c1ccc(-n2c(=O)n(-c3cccc(C(F)(F)F)c3)c(=O)c3cc(-c4ccc(F)cc4F)ccc32)cc1 has a growth of 17.8%.
Nn1c(=O)n(-c2cccc(C(F)(F)F)c2)c(=O)c2cc(-c3ccc(F)cc3F)ccc21 gave a growth of 19.4%.
For CCCCN1C(=O)/C(=c2\sc3n(c2=O)C2C(NN=3)N(CC)C(=O)N2CC)c2cc(C)ccc21 (configuration not stated), the growth was 67%.
In the case of CC(C)[C@H]1c2[nH]c3ccccc3c2C[C@H]2C(=O)N(CCCCCCC(=O)NO)CC(=O)N12, the growth is reported as 73.6%.
With O=C(N/N=C\c1ccc(F)cc1)c1ccc2nc(-c3ccc(Br)cc3)[nH]c2c1 the growth was 10.9%.
NC1[C@H]2CN(c3cnc(C(=O)Nc4cc(F)cc5cccnc45)cn3)C[C@@H]12 (some centres not stated) was tested, and the growth was 76.9%.
Compound Cc1ccsc1[C@H]1c2[nH]c3ccccc3c2C[C@H]2C(=O)N(CCCCCCC(=O)NO)CC(=O)N12 has a growth of 77.9%.
For CC(=O)N(O)CCCCCNC(=O)CCC(=O)N(O)CCCCCNC(=O)CCC(=O)N(O)CCCCCN(CCCCCCCCCC[P+](c1ccccc1)(c1ccccc1)c1ccccc1)CCCCCCCCCC[P+](c1ccccc1)(c1ccccc1)c1ccccc1, the growth was -8.94% (active).
For O=c1nc(Nc2ccc([N+](=O)[O-])cc2O)sc2ccccc12, the growth was -36.5% (active).
Cc1cc2nc(C(Cl)Cl)nc(-c3ccc(S(=O)(=O)N(C)C)cc3)n2n1 was tested, and the growth was 69.4%.
With C/C(CC1(O)C(=O)Nc2ccccc21)=N\O (configuration not stated) the growth was 94.7%.
With C[C@]12CC[C@H]3[C@@H](CC=C4C[C@@H](O)CC[C@@]43C)[C@@H]1CC[C@@H]2[C@](C)(O)CCc1cccnc1 the growth was 66.2%.
Compound O=C(CSc1nnc(-c2cccs2)n1-c1ccccc1)Nc1ccccc1F has a growth of 87.9%.
CC(=C(c1ccc(OCCCN(C)C)cc1)c1ccc(OCCCN(C)C)cc1)c1ccc(Cl)cc1 was tested, and the growth was 81.7%.
O=C(CSc1nc2ccccc2c(=O)n1-c1ccc(Cl)c(Cl)c1)Nc1ccc(S(=O)(=O)Nc2ccc(Cl)nn2)cc1 showed a growth of 90.7%.
Work on COC(=O)CCSC1=C(C)C(=O)c2ccccc2C1=O yielded a growth of 78.6%.
With CCc1cc(OC(=O)N2CCC(N3CCCCC3)CC2)ccc1Nc1cc(-c2ccc(-n3cccn3)cc2)[nH]n1 the growth was -54.8% (active).
O=C(Nc1cc(C(F)(F)F)cc(C(F)(F)F)c1)Nc1ccc2oc(=O)ccc2c1 showed a growth of 21.4%.
In the case of Cc1ccc2c(n1)C(=O)C(Cl)=C(Nc1ccc(C(=O)OC(C)(C)C)cc1)C2=O, the growth is reported as 100% [9.25 µM].
For Cc1cc(=O)[nH]c(O)c1C#N, the growth was 97%.
With CCN(CC)S(=O)(=O)c1ccc(-c2nc(C(Cl)Cl)nc3cc(C)nn23)cc1 the growth was 50.7%.
Compound CNC(=O)Nc1ccc(Nc2cc(-c3ccc(-n4cccn4)cc3)[nH]n2)c(C)c1 has a growth of 98.7%.
